LANA-H2A inh – blocks KSHV LANA binding to histone H2A/H2B. inhibition, % (test concentration not listed). cell-free LANA-H2A/H2B peptide, fluorescence polarization. 320,000 tested, 0.6% active. AID 2629. Q9QR71; in the data active = inhibition mostly above about 10%, no sharp cut-off; inactive = mostly below about 6.7%
C-LANA FP – KSHV C-LANA DNA binding inhibition | MBP-C-LANA/FAM-LBS DNA binding, fluorescence polarization | inhibition, % at 9 µM | 340,000 tested, 0.078% active;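 active = highest replicate inhibition at or above 60% at 9 µM, even if other replicates fall short; inactive = all replicates below 60% inhibition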;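 also: 0% = neutral control wells and 100% = 4 µM acridine orange control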
Keap1 Nrf2 FP – disrupts human Keap1 binding to Nrf2 peptide; Q14145; Keap1 Kelch-Nrf2 peptide fluorescence polarization, 1536-well; inhibition, % at 9.4 µM; 340,000 tested, 0.15% active; in the data active = inhibition above about 12%; inconclusive = no clear call, values can overlap the other calls; inactive = below about 7.3%;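 also: human Keap1 Kelch domain with fluorescein labeled Nrf2 9mer peptide probe; 0% = neutral control wells and 100% = peptide positive control; higher means more block of Keap1 binding to Nrf2 peptide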
Target sequence (Q14145 whole entry, looked up, the tested form may be a part): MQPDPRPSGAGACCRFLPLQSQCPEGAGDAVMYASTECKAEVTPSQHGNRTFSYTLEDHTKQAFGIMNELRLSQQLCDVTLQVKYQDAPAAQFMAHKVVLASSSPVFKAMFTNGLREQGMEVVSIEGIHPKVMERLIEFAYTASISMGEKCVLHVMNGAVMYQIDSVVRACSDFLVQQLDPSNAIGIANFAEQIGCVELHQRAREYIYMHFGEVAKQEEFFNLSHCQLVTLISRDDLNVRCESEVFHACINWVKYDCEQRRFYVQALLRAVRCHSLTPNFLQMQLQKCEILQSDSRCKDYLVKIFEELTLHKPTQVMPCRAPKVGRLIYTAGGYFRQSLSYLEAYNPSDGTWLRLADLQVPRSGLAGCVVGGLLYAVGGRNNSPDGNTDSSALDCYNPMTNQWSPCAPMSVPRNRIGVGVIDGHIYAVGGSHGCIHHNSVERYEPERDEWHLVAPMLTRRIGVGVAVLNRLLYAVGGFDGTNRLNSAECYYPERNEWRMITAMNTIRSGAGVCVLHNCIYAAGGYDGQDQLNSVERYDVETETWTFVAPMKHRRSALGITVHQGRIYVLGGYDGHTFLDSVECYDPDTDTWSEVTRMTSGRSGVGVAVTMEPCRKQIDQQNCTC
RTF Ca sens act – increases calcium sensitivity of human cardiac regulated thin filaments. P19429+P45379. activation, % at 7.2 µM. IANBD-labeled TnC RTF fluorescence at EC20 calcium; 0% EC20 calcium, 100% full calcium. 340,000 tested, 0.24% active;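 active = activation above the mean over all tested compounds plus 3 SD, cut at about 30% in these data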;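 also: rise in fluorescence read as greater calcium sensitivity of cardiac thin filaments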
Cardiac RTF inh – cardiac RTF calcium desensitization. P19429+P45379. IANBD-labeled cardiac RTF, Ca2+ fluorescence. inhibition, % at 7.15 µM. 340,000 tested, 0.12% active;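 active = inhibition above the mean inhibition of all tested compounds plus 3 SD, cut at about 17% in these data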;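 also: assay run at fixed EC70 calcium of 1.6 mM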
The depositor's hits bear a star; u = inconclusive; x = no result given; + = active, no number. In the library only some 0.98% were active in any assay of this set; here they are far more common.

SMILES	LANA-H2A inh	C-LANA FP	Keap1 Nrf2 FP	RTF Ca sens act	Cardiac RTF inh
CCOC(=O)C1=C(CSc2nncn2C)NC(=O)NC1c1cc(OCC)ccc1OCC (stereo not given)	-1.6	-1.4	-3.3	1.5	-5.0
O=C(OCCN1C(=O)c2cccc3c(N4CCOCC4)ccc(c23)C1=O)c1ccc(Cl)cc1	12.0*	38.6	4.3	20.6	-21.1
COc1ccc(CNc2cccnc2)c(OC)c1OC	x	-0.7	-1.6	12.5	0.4
CC(=NNC(=O)CSCC(=O)NN=C(C)c1ccccc1)c1ccccc1	x	-0.4	-3.5	-6.0	5.1
COc1ccc(N(CC(=O)Nc2cccc(N(C)S(C)(=O)=O)c2)S(=O)(=O)c2ccc(F)cc2)cc1	152.2*	-9.2	-3.6	-6.1	8.5
COc1ccc(N2C(=O)CSC2c2cccc(F)c2)cc1 (stereo not given)	8.4*	-2.3	-4.3	4.9	-1.5
O=C(CCNC(=O)N1CC(=O)Nc2ccccc21)Nc1cccc(Cl)c1	15.0*	0.2	-5.0	-0.3	-20.9
COc1ccc(-c2ccc(CCC(=O)O)n2CC2CCCO2)cc1 (stereo not given)	5.8	1.9	-5.1	7.1	-10.9
CC1CCCC(C)N1C(=O)Cn1cc(C#N)c2ccccc21 (stereo not given)	-1.5	-0.7	0.6	x	x
C=CCOC(=O)C1=C[C@@H](c2csc3ccccc23)C[C@@H](OCc2ccc(CO)cc2)O1	-2.1	-1.6	-8.6	7.3	4.6
COc1ccc(N2CCN(S(=O)(=O)c3cnc[nH]3)CC2)cc1	33.2*	1.1	5.0	-1.6	-2.0
COc1ccc(NC(=O)/C(C#N)=C\c2ccc(N3CCOCC3)o2)cc1	-47.0	-44.8	-293.8	135.0*	-161.3
Brc1ccc(-c2nnc(Cc3ccccc3)o2)cc1	1.9	x	x	x	x
Cc1cc(C)nc(SC2CC(=O)N(c3ccc(C)c(C)c3)C2=O)n1 (stereo not given)	16.0*	-1.1	-5.8	-8.6	0.3
COc1ccc(-n2c(O)c(/C=N/NS(=O)(=O)c3ccc(C)c([N+](=O)[O-])c3)c3ccccc3c2=O)cc1OC	-9.7	-14.6	-48.6	127.5*	-63.9
CCN(CC(=O)NCc1cccs1)C(=O)COc1cccc(C(F)(F)F)c1	-1.0	0.6	5.1	-3.4	-1.6
COc1cc2c(cc1OC)C(C)N(C(=O)Cc1ccc(C(F)(F)F)cc1)CC2 (stereo not given)	-1.1	-0.2	-3.0	-1.8	1.7
O=C(CSC(=S)N1CCOCC1)c1cc2ccccc2oc1=O	-0.7	-2.6	3.4	-2.6	-10.0
CCOc1ccc(N(CC(=O)Nc2cccc(Br)c2)S(C)(=O)=O)cc1	35.7*	-0.8	-0.8	2.0	-7.0
COCCn1c(=NC(=O)/C=C/c2ccccc2)sc2cc(NC(C)=O)ccc21	0.7	-1.4	-0.2	33.4*	-34.9
Cc1cccc(N(C(=O)c2csnn2)C(C(=O)NC2CCCCC2)c2ccncc2)c1 (stereo not given)	2.0	0.3	3.1	-3.5	2.8
O=C(O)/C(=C\c1cccc(OCc2ccccc2)c1)c1ccc(F)cc1	10.5*	-0.2	0.3	7.6	11.0
N#CC(C#N)=C/C(C#N)=C(/N)N1CCN(c2ccc(Cl)cc2)CC1	17.6*	0.9	-2.8	4.4	-1.9
Cc1ccc(-n2ncc3c2CC(C)(C)CC3NC(=O)CCN2CCCO2)cc1 (stereo not given)	-2.5	1.5	-2.3	-3.8	-3.3
CC(C)Sc1ccccc1C(=O)Nc1ccc2c(c1)n(C)c(=O)n2C	-2.7	-0.6	3.6	-2.5	7.5
SMILES	LANA-H2A inh	C-LANA FP	Keap1 Nrf2 FP	RTF Ca sens act	Cardiac RTF inh
COc1ccc(/C=C2/SC(=S)N(Cc3ccccc3)C2=O)cc1O	-5.8	0.1	0.7	2.2	6.7
O=C(NNS(=O)(=O)c1ccc(Br)cc1)c1cccs1	16.6*	1.3	-7.9	0.9	-3.2
C/C(=N\Nc1ccc(Cl)c(C(=O)O)c1)c1ccc(N2CCOCC2)cc1	10.6*	-1.5	-0.5	3.8	2.5
CCn1c(O)c(/C=N/N=C/c2ccccc2)c2ccc(C3=NNC(=O)CC3)cc21	-8.2	7.4	2.2	36.1*	-121.5
CCN(CC)CCNC(=O)c1cn(CC)c2ccc(S(=O)(=O)N3CCOCC3)cc2c1=O	8.5*	0.0	-5.6	-1.0	-3.7
N#C/C(=C/c1ccc(N2CCCCC2)o1)C(=O)Nc1ccc(Cl)cc1	-11.0	0.5	-11.3	41.1*	-109.6
CCCCCCc1cc2cc(-c3nnc(-c4ccccc4O)o3)c(=O)oc2cc1O	-2.7	-0.7	-1.3	58.3*	-139.9
Cc1ccc(C)c(S(=O)(=O)N2CCCC2CNC(=O)C(=O)NCC2CCCO2)c1 (stereo not given)	4.6	0.5	0.2	-6.6	-19.1
CC1(NC(=O)N2CCCCC2)CCS(=O)(=O)C1 (stereo not given)	19.1*	-0.3	-1.5	-3.1	-4.4
O=C(COc1ccccc1)N1CCCCCCC1	7.7	0.6	4.3	-1.8	1.1
COc1ccc(C2C(C(=O)N3CCN(C)CC3)c3cc(OC)c(OC)cc3C(=O)N2C)cc1 (stereo not given)	+	1.8	-5.8	10.7	1.9
CN1CCCc2cc3c(C(F)(F)F)cc(=O)oc3nc21	14.7	-21.1	u	37.7*	-58.5
Cc1cc(C)n(-c2nnc(C)n2N)n1	1.5	-1.2	-2.0	3.2	-4.6
C#CCN1c2ccccc2Sc2cccnc21	-0.4	-0.3	-2.2	29.7*	-39.7
N=C1/C(=C\c2coc3ccccc3c2=O)C(=O)N=C2SC=CN12	9.2	14.4	-18.3	80.7*	-125.2
CCOC(=O)C1CCN(C(=S)NC2CC3C=CC2C3)CC1 (stereo not given)	20.5*	0.4	0.6	x	x
CCOc1ccc(C(C)NC(=O)c2cccs2)cc1OCC (stereo not given)	0.2	x	x	x	x
Clc1ccccc1C1=CC(c2ccco2)n2ncnc2N1 (stereo not given)	3.7	13.0	1.9	18.9	-25.6
O=C(OCCN1C(=O)c2ccccc2C1=O)c1cc(S(=O)(=O)N2CCOCC2)ccc1F	1.4	0.6	-9.9	-2.6	1.7
O=C(N/C(=C\c1ccc([N+](=O)[O-])cc1)C(=O)N1CCCCC1)c1ccccc1	12.7*	0.7	-0.1	2.7	9.1
CCCN(C(=O)c1cc(S(=O)(=O)N(C)c2ccccc2OC)ccc1C)C1CCS(=O)(=O)C1 (stereo not given)	x	-0.2	-0.8	4.8	1.0
Cc1nnc(N2CCC(C(=O)N3CCCCC3)CC2)c2nn(-c3ccc(Cl)cc3)c(C)c12	-3.3	-0.7	-3.5	-2.8	1.2
Cc1ccc2c(c1)-n1c(nc3ccccc3c1=O)C(Cc1ccc(O)cc1)NC2=O (stereo not given)	4.3	x	x	x	x
Cc1ccccc1NS(=O)(=O)c1nnc(NC(=O)C(C)C)s1	2.7	-0.7	6.7	0.1	-6.9
O=C(C1=NN(c2ccccc2)C2C(=O)N(c3ccc(Cl)cc3)C(=O)C12)c1ccccc1 (stereo not given)	-8.4	4.3	-4.5	38.3*	-30.2

Screening data (PubChem BioAssay)
